Bioassay records as filed in PubChem BioAssay.
Anthrax LF prot: Bacillus anthracis LF protease inhibitors, primary screen, biochemical, multiplex microsphere, MLPCN library | Lethal factor (Bacillus anthracis), P15917 | multiplex microsphere protease cleavage assay | inhibition, % at 10 µM | actives 0.12% (n = 360,000) | AID 588501, 2011
BoNT A protease: BoNT/A light chain protease inhibitors, primary screen, biochemical, flow cytometry, MLPCN library; Botulinum neurotoxin type A light chain protease (Clostridium botulinum A str. ATCC 3502); multiplex microsphere protease substrate cleavage; inhibition, % at 10 µM; actives 0.17% (n = 360,000); AID 588499, 2011
Bead autofluor: counter-screen for toxin protease inhibitors: compound fluorescence. AID 624483. actives 3.1% (n = 360,000). compound autofluorescence counterscreen, microsphere flow cytometry; hits give high values. fluorescence intensity (test concentration not listed); in the data active means fluorescence intensity above about 16000; inconclusive means no clear call, values can overlap the other calls
PfHsp40 rescue: rescue of yeast from PfHsp40 toxicity, primary screen, S. cerevisiae, ATP luminescence; actives 0.68% (n = 340,000); AID 504582, 2011; S. cerevisiae expressing PfHsp40, growth rescue; growth rescue, % at 12.5 µM; in the data active means growth rescue above about 28%, passing the limit was not always enough; inconclusive means no clear call, values can overlap the other calls;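 further: yeast W303a lacking pdr1 and pdr3 grown in galactose medium; growth measured after three days at 30 °C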
BoNT-F LC inh: BoNT/F light chain protease inhibitors, primary screen, biochemical, flow cytometry, MLPCN library; Multiplex microsphere protease cleavage assay; inhibition, % at 10 µM; actives 0.22% (n = 360,000); in the data active means inhibition above about 35%, passing the limit was not always enough; inconclusive means no clear call, values can overlap the other calls
MazF activator: activators of E. coli MazEF toxin-antitoxin RNase, primary screen, biochemical, fluorescence, uHTS; FAM/BHQ RNA-DNA oligo cleavage fluorescence, 5 h; activation, % at 20 µM; actives 0.32% (n = 350,000); AID 504720, 2011; in the data active means activation above about 50%
BoNT-A LC CP1: BoNT/A light chain protease inhibitors, confirmation, biochemical, flow cytometry, cherry pick 1; shares compounds with BoNT-F LC inh; multiplex microsphere protease assay; inhibition, % at 10 µM; actives 3% (n = 720); in the data active means inhibition above about 32%
BoNTF LC inh 1: BoNT/F light chain protease inhibitors, confirmation, biochemical, flow cytometry, cherry pick 1; shares compounds with BoNT-F LC inh; multiplex microsphere protease cleavage assay; inhibition, % at 10 µM; 720 tested, under 10 active; AID 602140, 2011; call rule not given here
Anthrax LF CP1: Bacillus anthracis LF protease inhibitors, confirmation, biochemical, multiplex microsphere, cherry pick 1 | shares compounds with BoNT-F LC inh | multiplex microsphere protease cleavage assay | inhibition, % at 10 µM | 720 tested, under 10 active; call rule not given here
A number is an active result. The list is not random: actives were taken first. Their share in the collection is about 4.3%. Unless noted, no stated cut-off is given here; in the data, active means inhibition above about 30%; inconclusive means no clear call, values can overlap the other calls; inactive means below that.

For Fc1ccc(-c2ncc3ccccn23)cc1 the results were Anthrax LF prot inactive, BoNT A protease 36, Bead autofluor inactive, PfHsp40 rescue inactive, BoNT-F LC inh inactive, MazF activator inactive, BoNT-A LC CP1 inactive, BoNTF LC inh 1 inactive and Anthrax LF CP1 inactive.
`Cc1cccc(C(C)(C)C)c1OCCOCCN1CCCC1` gave Anthrax LF prot inactive, BoNT A protease inactive, Bead autofluor inactive, PfHsp40 rescue inactive, BoNT-F LC inh 38, MazF activator inactive, BoNT-A LC CP1 inactive, BoNTF LC inh 1 inactive and Anthrax LF CP1 inactive.
For COc1cc(SC)ccc1C(=O)N1CCN(c2ccccc2OC)CC1 the results were Anthrax LF prot inactive, BoNT A protease inactive, Bead autofluor inactive, PfHsp40 rescue inactive, BoNT-F LC inh inactive and MazF activator inactive.
For CCN(CCCNC(=O)CN1C(=O)COc2ccccc21)c1ccccc1 the results were Anthrax LF prot 35, BoNT A protease 30, Bead autofluor inactive, PfHsp40 rescue inactive, BoNT-F LC inh inactive, MazF activator inactive, BoNT-A LC CP1 inactive, BoNTF LC inh 1 inactive and Anthrax LF CP1 inactive.
CC1CCCC(N2CCN(C(=O)c3ccccc3F)CC2)C1 (stereo unspecified) was read as Anthrax LF prot 38, BoNT A protease inactive, Bead autofluor inactive, PfHsp40 rescue inactive, BoNT-F LC inh inconclusive, MazF activator inactive, BoNT-A LC CP1 inactive, BoNTF LC inh 1 inactive and Anthrax LF CP1 inactive.
For Cn1c(CC(=O)Nc2ccccc2F)nnc1SCC(=O)NC1=NCCS1 the results were Anthrax LF prot inactive, BoNT A protease inactive, Bead autofluor inactive, PfHsp40 rescue inactive, BoNT-F LC inh inactive and MazF activator inactive.
`O=C(O)/C=C/C(=O)NCc1csc2ccccc12` gave Anthrax LF prot inactive, BoNT A protease inconclusive, Bead autofluor inactive, PfHsp40 rescue inactive, BoNT-F LC inh inconclusive and MazF activator inactive.
Screening CC(=O)c1ccc(NC(=O)c2ccc(NC(=O)c3ccco3)cc2)cc1 returned Anthrax LF prot inactive, BoNT A protease inactive, Bead autofluor inactive, PfHsp40 rescue inactive, BoNT-F LC inh inactive and MazF activator inactive.
For CCC(=O)c1cn([C@H](CCC(OC)OC)CC(=O)OC(C)(C)C)cc1CC the results were Anthrax LF prot inactive, BoNT A protease inactive, Bead autofluor inactive, PfHsp40 rescue inactive, BoNT-F LC inh inactive and MazF activator inactive.
For CCn1c(SCC(=O)N/N=C/C=C\c2ccco2)nc2ccccc21 the results were Anthrax LF prot inactive, BoNT A protease inactive, Bead autofluor inactive, PfHsp40 rescue inactive, BoNT-F LC inh inactive and MazF activator inactive.
`CCNc1ccc(Br)cc(C(=O)/C=C/c2ccc(Cl)cc2)c1=O` gave Anthrax LF prot inactive, BoNT A protease inactive, Bead autofluor inactive, PfHsp40 rescue inactive, BoNT-F LC inh inactive and MazF activator inactive.
For Brc1ccc(-c2ncc3ccccn23)cc1 the results were Anthrax LF prot inactive, BoNT A protease inactive, Bead autofluor inactive, PfHsp40 rescue inactive, BoNT-F LC inh inactive, MazF activator inactive, BoNT-A LC CP1 inactive, BoNTF LC inh 1 inactive and Anthrax LF CP1 inactive.
For CCCCCOc1ccc(C(=O)NC(C(=O)O)C(C)C)cc1 (stereo unspecified) the results were Anthrax LF prot inactive, BoNT A protease inconclusive, Bead autofluor inactive, PfHsp40 rescue inactive, BoNT-F LC inh 39, MazF activator inactive, BoNT-A LC CP1 inactive, BoNTF LC inh 1 inactive and Anthrax LF CP1 inactive.
